12-LOX inh – Primary qHTS assay for inhibitors of human arachidonate 12S-lipoxygenase (ALOX12): Round 2; Potency, µM (top dose mostly 108 µM), for the others: at the highest dose activity change, negative = inhibition, most hits filed as inhibitors; AID 1671190, 2021; 580,000 compounds, 1.1% hits; Polyunsaturated fatty acid lipoxygenase ALOX12 (Homo sapiens), P18054; purified 12hLO, xylenol orange hydroperoxide absorbance; note: % is set by controls: 0 for no effect and ±100 for the full control effect
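Hydroperoxide product was detected by ferrous iron/xylenol orange as the 573 to 405 nm absorbance ratio. Arachidonic acid at 40 uM (final) was turned over for 30 min at room temperature by 150 nM human 12hLO, pH 7.0 Hepes buffer, after 15 min compound preincubation.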
PTHR1 agonist – qHTS for PTHR1 Agonists: Primary Screen | Parathyroid hormone/parathyroid hormone-related peptide receptor (Homo sapiens), Q03431 | HEK293 GP2 PTHR1 cells, GloSensor cAMP luminescence, 1 h | Potency, µM (top dose mostly 115 µM), for the others: at the top dose activation, usual class: activators | 410,000 compounds, 0.075% hits | AID 743266, 2014; note: nearly all actives have a fitted effect of over 55% in size
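HEK-293-derived GP2 cells expressing PTHR1 and a GloSensor cAMP reporter, 3,000/well, plated overnight, given luciferin plus IBMX (each 0.5 mM as added) for 1 h at 37 °C, then compound for 1 h at 37 °C. Luminescence was read after 15 min at room temperature.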
GLP1R inv ag – qHTS of GLP-1 Receptor Inverse Agonists (Inhibition Mode). HEK293 GLP-1R CRE-luciferase, luminescence, 24 h; GLP-1R form is constitutively active. Glucagon-like peptide 1 receptor (Homo sapiens), P43220. 410,000 compounds, 1.6% hits. Potency, µM (highest dose often 38.3 µM), without a hit: top-dose activity change, negative = inhibition, most hits filed as inhibitors; note: % is set by controls: 0 for no effect and ±100 for the full control effect; nearly all actives have a fitted effect of over 55% in size
Target sequence (P43220 whole entry, looked up): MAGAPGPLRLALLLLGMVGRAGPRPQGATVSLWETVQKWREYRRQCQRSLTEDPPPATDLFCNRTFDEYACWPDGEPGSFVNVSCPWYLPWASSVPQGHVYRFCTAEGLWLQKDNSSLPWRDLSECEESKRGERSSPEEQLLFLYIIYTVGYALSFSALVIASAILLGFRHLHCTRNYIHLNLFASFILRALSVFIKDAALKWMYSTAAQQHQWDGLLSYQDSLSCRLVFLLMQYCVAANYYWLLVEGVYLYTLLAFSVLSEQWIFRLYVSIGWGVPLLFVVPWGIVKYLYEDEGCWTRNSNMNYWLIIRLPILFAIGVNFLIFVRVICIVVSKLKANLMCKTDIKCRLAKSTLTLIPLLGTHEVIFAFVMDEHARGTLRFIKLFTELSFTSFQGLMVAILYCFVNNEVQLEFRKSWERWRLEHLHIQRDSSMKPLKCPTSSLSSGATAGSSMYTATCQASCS
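Inverse agonists were sought by their lowering of basal cAMP reporter luciferase output in HEK293 cells stably carrying constitutively active human GLP-1R, after 24 h compound treatment.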
Glioma ERSR ind – qHTS for Inducers of the Endoplasmic Reticulum Stress Response (ERSR) in Human Glioma: qHTS; U87-MG GRP78 promoter luciferase reporter, 16 h; Potency, µM, for inactives: top-dose activation, actives largely listed as activators; 420,000 compounds, 0.02% hits; note: series mostly up to about 76 µM; % of control where 0% means no effect; nearly all actives have a fitted effect of over 35% in size
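Stably transfected U87-MG human glioma cells carrying a GRP78-based luminescent sensor were seeded at 1000 cells/well, pin-dosed with compounds and incubated 16 h. Luciferase reagent was then added, and end-point luminescence was read after 10 min at room temperature.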
GLS inh – qHTS for Inhibitors of Glutaminase (GLS) | Glutaminase kidney isoform, mitochondrial (Homo sapiens), O94925 | GLS enzymatic activity, qHTS titration | Potency, µM (doses to about 45.5 µM), inactives show at the highest dose activity change, negative = inhibition, usual class: inhibitors | 410,000 compounds, 0.21% hits | AID 624170, 2012; note: % is set by controls: 0 for no effect and ±100 for the full control effect
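Glutamate formation by hKGA was monitored fluorometrically using coupled glutamate oxidase, HRP and Amplex Red. Substrate was added as 1 mM L-glutamine solution; incubation was 30 min at RT after an initial read.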
GLP-1R agonist – qHTS of GLP-1 Receptor Agonists. AID 624172, 2012. HEK293 GLP-1R CRE-luciferase, luminescence, 4-6 h; cells express a hypersensitive GLP-1R form. Glucagon-like peptide 1 receptor (Homo sapiens), P43220. 380,000 compounds, 0.007% hits. Potency, µM (highest dose often 45.6 µM), for inactives: top-dose activation, usual class: activators; note: % of control where 0% means no effect
* hit, by the source's call; i = inactive; ? = inconclusive; / = no result given; ! = not active in a repeat; [ ] = another dose, or the depositor's remark. Shown are actives, neighbours in structure and some others; about 2.3% of the full set was active somewhere. Calls come from the whole dose curve; as a rule, active = well fitted curve in the direction sought with a large enough effect; inconclusive = small, poorly fitted or top-dose-only effect, or another doubt; inactive = no such curve, though single readings can be large; an effect the other way counts as inactive or inconclusive. Potency is the fitted concentration of half-maximal effect.

SMILES | 12-LOX inh | PTHR1 agonist | GLP1R inv ag | Glioma ERSR ind | GLS inh | GLP-1R agonist
CCOC(=O)c1cc(-c2ccc(F)cc2)n(CCC(=O)NC2CCN(Cc3ccccc3)CC2)c1C | -29% | i | 7.9µM* | -1% | 9% | 14%
Cc1ccc(C(NC(=O)Cc2n[nH]c(=O)c3ccccc23)C2CC2)cc1 (stereo unspecified) | -29% | / | / | / | / | /
O=C(NCc1ccc(Cl)cc1)c1ccccc1Oc1ccccc1 | -19% | -15%[57.5 µM] | 2.8µM* | -10% | -6% | 3%
COc1ccc(-c2cc(C#N)nc(Cl)n2)cc1 | 4.5µM* | -15% | 110% | -8% | -4% | -6%
Cc1cc(/C=C/C(=O)c2ccc(F)cc2)cc(C)c1O | 45µM* | / | / | / | / | /
Cn1c(=S)c2[nH]c(SCCN3CCCC3)nc2n(C)c1=O | -16% | 13% | 5.6µM* | -3% | -5% | -5%
COc1ccccc1Nc1cc(C(=O)NCCCN(C)c2ccccc2)c2ccccc2n1 | -23% | -2% | 5.6µM* | -3% | 26% | /
CCOc1ccc(CN2CCC(C(=O)N3CCN(c4ccccc4F)CC3)CC2)cc1OC | ? | i | ? | -5% | 5% | -8%
Cc1ccc(SCCCCN2CCNCC2)cc1 | ? | i | 2.8µM* | 0% | 10% | -3%
COc1ccc2sc(N(CCCN(C)C)C(=O)c3ccc(C(=O)c4ccccc4)cc3)nc2c1 | ? | ? | 7.1µM* | -5% | 3% | -2%
CC1Cc2nc(SCC(=O)N3CCCCC3)n(-c3ccc(F)cc3)c(=O)c2S1 (stereo unspecified) | -1% | / | / | / | / | /
Clc1ccc(C2C=C(c3ccccc3)Nc3nnnn32)c(Cl)c1 (stereo unspecified) | 18µM* | / | / | / | / | /
O=S(=O)(NC1CCN(S(=O)(=O)c2ccc(C(F)(F)F)cc2)CC1)c1cccs1 | -2% | / | / | / | / | /
O=C1Nc2ccccc2CC12CCN(Cc1ccccc1)C2 (stereo unspecified) | 2%[176 µM] | / | / | / | / | /
Cc1nc(C)c(C(=O)N2CCC(Oc3ccc(-c4noc(-c5ccccc5)n4)cc3)C2)s1 (stereo unspecified) | -7% | / | / | / | / | /
Clc1ccc(Oc2nc(Oc3ccc(Cl)cc3)nc(N3CCOCC3)n2)cc1 | 1% | i | ? | -6% | 6% | 0%
CCN(CC)CCNC(=O)c1ccc(NC(=O)Nc2cccc3ccccc23)cc1 | 7% | -8% | 10µM* | -8% | 0% | 14%
N#Cc1ccc2c(=O)n(-c3ccccc3)sc2c1 | 0.45µM* | -54% | 9% | -2% | ? | 4%
CC1c2ccsc2CCN1S(=O)(=O)c1ccccc1 (stereo unspecified) | 0% | i | ? | -4% | -9% | 4%
CSc1ccccc1NC(=O)CN(C)C(=O)Cn1[nH]c(=O)c2ccccc2c1=O | 39% | / | / | / | / | /
CC(C)Oc1ccc(Br)cc1/C=N\NC(N)=S | 40µM* | -45% | 3.2µM* | -5% | -3% | 0%
COc1cc(C2CC(=O)N3CN(c4ccc(C)c(Cl)c4)CSC3=C2C#N)ccc1O (stereo unspecified) | 0.89µM* | / | / | / | / | /
Cc1ccc(C)c(OCCC(=O)N2CCN(S(=O)(=O)c3cccs3)CC2)c1 | 5% | / | / | / | / | /
C=CCc1cccc(CNc2nc3ccccc3n2CC)c1O | -2% | -34% | 5µM* | -5% | 7% | 9%
Cc1cc(NC(=O)CC2CCCC2)ccc1Br | 5% | -24% | 8.9µM* | 2% | 5% | 15%
SMILES | 12-LOX inh | PTHR1 agonist | GLP1R inv ag | Glioma ERSR ind | GLS inh | GLP-1R agonist
Cc1cccc(Nc2nc(C)c(C(=O)Nc3ccccc3)s2)c1 | 13µM* | / | / | / | / | /
CC1(c2ccccc2)O[C@@H]2C[C@H]3[C@@H]4CCC5=CC(=O)C=C[C@]5(C)[C@@]4(F)[C@@H](O)C[C@]3(C)[C@]2(C(=O)CO)O1 (stereo partly specified) | 0% | i | 7.9µM* | -5% | 0% | 4%
O=C(C(c1ccccc1)N1CCN(C2CCS(=O)(=O)C2)CC1)N1CCOCC1 (stereo unspecified) | -15% | / | / | / | / | /
COc1ccc(C2CC(c3cccs3)=NN2C(=O)CSC2=NCCS2)cc1 (stereo unspecified) | -1% | -11% | ? | 2% | 0% | 5%
CC(=O)NCC1(COc2cnccn2)C[C@@H](O)[C@@H](O)C1 (stereo partly specified) | 1%[176 µM] | / | / | / | / | /
S=c1[nH]nc(CCc2ccccc2)n1-c1ccc(Cl)cc1 | 32µM* | -11% | ? | 0% | 0% | 20%
COc1ccc(C2NC(c3ccc(OC)cc3)C(c3ccccc3)C(=O)C2c2ccccc2)cc1 (stereo unspecified) | 6% | -8% | 5.6µM* | -3% | -8% | 0%
Cc1ccc(C(C[N+](=O)[O-])c2c(-c3ccccc3O)[nH][nH]c2=O)cc1 (stereo unspecified) | 40µM* | -26% | ? | ? | -22% | -10%
COCCNC(=O)COC(=O)c1cc(-c2ccc(F)cc2)nc2ccccc12 | 17% | / | / | / | / | /
NNc1ccc(Cc2ccc(NN)cc2)cc1 | 20µM* | / | / | / | / | /
CCOc1cc2c(cc1NC(=O)CCC(=O)c1ccc(C)cc1)OC(C)C2 (stereo unspecified) | 4.5µM* | / | / | / | / | /
C=CCNC(=S)NNc1nc2c(c(=O)[nH]1)C1(CCCC1)Cc1ccccc1-2 | ? | ? | ? | -1% | 2% | -4%
Cc1c(-c2ccc(F)cc2)[nH]c2ccc(CNC(=O)c3n[nH]c4c3CCCC4)cc12 | 29% | / | / | / | / | /
Cc1nc(-c2cccs2)c(CC(=O)N2CCN(c3cccc(Cl)c3)CC2)s1 | 2% | / | / | / | / | /
Cc1cc(C)n(CCNC(=O)[C@H]2O[C@@H](n3ccc(N)nc3=O)[C@H](O)[C@@H]2O)n1 | 50µM* | -23% | 8% | -4% | -1% | -2%
COc1ccc(OC)c(NC(=O)Cc2c(C)c3c(O)cc(C)cc3oc2=O)c1 | -24% | / | / | / | / | /
CN(Cc1cc(C[C@@H]2C[C@H](NCc3cccnc3)C2(C)C)no1)c1ccccc1 | 19%[176 µM] | / | / | / | / | /
CC(Sc1ccc(Cl)cc1)C(=O)NCC(c1ccco1)N1CCCCC1 (stereo unspecified) | 2% | i | 11µM* | -4% | 8% | -5%
O=C1CN(Cc2nc3cc(Cl)ccc3c(=O)[nH]2)CCN1 | -25% | ? | 14% | -3% | 19% | 3%
COc1cccc(CN2CCN(Cc3cccc(Oc4ccccc4)c3)CC2)c1OC | ? | -35% | 6.3µM* | -5% | 3% | -2%
CN(C)CCNc1ncnc2c1cnn2-c1ccc(Cl)cc1 | -11% | -60% | 3.2µM* | -7% | -18% | -14%
